What all share (settings): mRNA level, 48 h; actives raise or lower the signal
Read-out in assay [1]: Cytochrome P450 (CYP24A1), CYP24A1 (gene 1591)
Description: LTEA_HepaRG_CYP24A1: Life Technologies and Expression Analysis (LTEA) Assay for Cytochrome P450 (CYP24A1) using HepaRG (AID 2283478). The method, boiled down: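 qRT-PCR read-out: CYP24A1 transcript levels normalized to three housekeeping genes, bidirectional curve fits against 0.5% DMSO baseline. Human HepaRG cells treated 48 h with chemicals at eight concentrations from 100 uM in half-log steps.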

Read-out in assay [2]: Cytochrome P450 (CYP1A2), CYP1A2 (gene 1544)
Description: LTEA_HepaRG_CYP1A2: Life Technologies and Expression Analysis (LTEA) Assay for Cytochrome P450 (CYP1A2) using HepaRG (AID 2283479). The method, boiled down: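 HepaRG, 48 h exposure, top 100 uM, half-log 8-pt, 0.5% DMSO vehicle, duplicates. Readout: TaqMan qRT-PCR of CYP1A2 mRNA, housekeeping-normalized (ACTB/GAPDH/POLR2A). Gain/loss fit relative to DMSO baseline.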

Read-out in assay [3]: cysteine-aspartic acid protease (CASP8), CASP8 (gene 841)
The assay can be described thus: LTEA_HepaRG_CASP8: Life Technologies and Expression Analysis (LTEA) Assay for cysteine-aspartic acid protease (CASP8) using HepaRG (AID 2283480). Put shortly: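 qRT-PCR readout of CASP8 mRNA, normalized to three housekeeping genes, after 48 h chemical exposure of HepaRG cells; 8-point half-log series, top 100 uM, 0.5% DMSO vehicle. Bidirectional curve fitting against DMSO baseline.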

Read-out in assay [4]: Cytochrome P450 (CYP2B6), CYP2B6 (gene 1555)
Description: LTEA_HepaRG_CYP2B6: Life Technologies and Expression Analysis (LTEA) Assay for Cytochrome P450 (CYP2B6) using HepaRG (AID 2283481). Put shortly:
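Read-out is CYP2B6 mRNA by TaqMan qRT-PCR, normalized to three housekeeping genes and fitted bidirectionally against 0.5% DMSO baseline. Human HepaRG cells received test chemicals for 48 h, top concentration 100 uM, half-log dilutions.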

Read-out in assay [5]: Cytochrome P450 2C19 (Homo sapiens) (UniProt P33261)
The assay can be described thus: LTEA_HepaRG_CYP2C19: Life Technologies and Expression Analysis (LTEA) Assay for CYP2C19 using HepaRG (AID 2283482). The method, boiled down:
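HepaRG, 48 h chemical exposure, 8-pt half-log series from 100 uM in 0.5% DMSO, duplicates. Readout: CYP2C19 mRNA by TaqMan qRT-PCR, housekeeping-normalized. Bidirectional fit vs DMSO baseline; phenobarbital 1mM as induction control.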

Read-out in a further assay: CYP2C8 (gene 1558)
The assay can be described thus: LTEA_HepaRG_CYP2C8: Life Technologies and Expression Analysis (LTEA) Assay for CYP2C8 using HepaRG (AID 2283483). Put shortly:
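HepaRG (human liver line), 48 h chemical exposure, 8-pt half-log series from 100 uM, 0.5% DMSO vehicle. Readout: CYP2C8 transcript by qRT-PCR, housekeeping-normalized. Bidirectional fit vs DMSO baseline.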

Read-out in a further assay: CYP2C9 (gene 1559)
The assay can be described thus: LTEA_HepaRG_CYP2C9: Life Technologies and Expression Analysis (LTEA) Assay for CYP2C9 using HepaRG (AID 2283484). The method, boiled down:
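HepaRG, 48 h dosing, 8-pt half-log series, top 100 uM, 0.5% DMSO vehicle. Read-out: CYP2C9 transcript by TaqMan qRT-PCR, housekeeping-normalized (ACTB/GAPDH/POLR2A). Gain or loss fitted vs DMSO baseline.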

Read-out in assay [6]: Cytochrome P450 3A4 (Homo sapiens) (UniProt P08684)
Description: LTEA_HepaRG_CYP3A4: Life Technologies and Expression Analysis (LTEA) Assay for CYP3A4 using HepaRG (AID 2283487). The method, boiled down:
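HepaRG, 48 h exposure, 8-pt CRC from 100 uM (half-log), 0.5% DMSO, duplicates; serum-free induction medium. Readout: CYP3A4 mRNA, qRT-PCR, ACTB/GAPDH/POLR2A normalization. Bidirectional fit vs DMSO.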

Read-out in assay [7]: DNA damage-inducible transcript 3 (DDIT3), DDIT3 (gene 1649)
The assay can be described thus: LTEA_HepaRG_DDIT3: Life Technologies and Expression Analysis (LTEA) Assay for DNA damage-inducible transcript 3 (DDIT3) using HepaRG (AID 2283488). The method, boiled down:
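Cells are human HepaRG liver cells treated for 48 h with eight half-log concentrations up to 100 uM in 0.5% DMSO. Transcript levels come from qRT-PCR normalized to three housekeeping genes, with activity fitted in both directions relative to vehicle.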

Read-out in assay [8]: Pro-epidermal growth factor (Homo sapiens) (UniProt P01133)
The assay can be described thus: LTEA_HepaRG_EGF: Life Technologies and Expression Analysis (LTEA) Assay for Epidermal growth factor (EGF) using HepaRG (AID 2283489). Put shortly: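 qRT-PCR readout of EGF transcript after 48 h chemical exposure of HepaRG cells; eight concentrations from 100 uM down in half-log steps, duplicate wells, 0.5% DMSO vehicle. Bidirectional curve fitting against DMSO baseline.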

Read-out in assay [9]: Early growth response protein 1 (EGR1) transcription factor, EGR1 (gene 1958)
The assay can be described thus: LTEA_HepaRG_EGR1: Life Technologies and Expression Analysis (LTEA) Assay for Early growth response protein 1 (EGR1) transcription factor using HepaRG (AID 2283490). The method, boiled down: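 HepaRG, 48 h exposure, 8-pt half-log series from 100 uM, 0.5% DMSO vehicle; EGR1 transcript by TaqMan qRT-PCR (Fluidigm array), housekeeping-normalized; bidirectional fit relative to DMSO baseline.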

Read-out in assay [10]: Ezrin (EZR), EZR (gene 7430)
Description: LTEA_HepaRG_EZR: Life Technologies and Expression Analysis (LTEA) Assay for Ezrin (EZR) using HepaRG (AID 2283491). The method, boiled down: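 Read-out is EZR transcript level by qRT-PCR, normalized to three housekeeping genes and fitted bidirectionally against the DMSO control. Human HepaRG cells received test chemicals for 48 h at eight half-log concentrations up to 100 uM in 0.5% DMSO.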

Read-out in assay [11]: Cytochrome P450 3A7 (Homo sapiens) (UniProt P24462)
Description: LTEA_HepaRG_CYP3A7: Life Technologies and Expression Analysis (LTEA) Assay for CYP3A7 using HepaRG (AID 2283492). The method, boiled down: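 CYP3A7 transcript levels were read by TaqMan qRT-PCR on Fluidigm arrays after 48 h chemical exposure of human HepaRG cells, with housekeeping-gene normalisation. Eight half-log concentrations up to 100 uM in 0.5% DMSO were tested in duplicate.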

Read-out in another assay: CYP3A5 (gene 1577)
Description: LTEA_HepaRG_CYP3A5: Life Technologies and Expression Analysis (LTEA) Assay for CYP3A5 using HepaRG (AID 2283493). Put shortly:
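Human HepaRG hepatic cells receive 48 h chemical treatment at eight concentrations (half-log steps from 100 uM) in 0.5% DMSO. Expression of CYP3A5 is quantified by Fluidigm qRT-PCR and normalized to three reference genes.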

Read-out in assay [12]: Fatty Acid-Binding Protein 1 (FABP1), FABP1 (gene 2168)
Description: LTEA_HepaRG_FABP1: Life Technologies and Expression Analysis (LTEA) Assay for Fatty Acid-Binding Protein 1 (FABP1) using HepaRG (AID 2283494). The method, boiled down: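 qRT-PCR readout of FABP1 transcript (normalized to three housekeeping genes) after 48 h chemical exposure of HepaRG cells; eight concentrations, half-log steps, max 100 uM, 0.5% DMSO vehicle; gain or loss fitted relative to DMSO baseline.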

Read-out in assay [13]: Cytochrome P450 7A1 (Homo sapiens) (UniProt P22680)
The assay can be described thus: LTEA_HepaRG_CYP7A1: Life Technologies and Expression Analysis (LTEA) Assay for Cytochrome P450 7A1 (CYP7A1) using HepaRG (AID 2283496). The method, boiled down:
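HepaRG, 48 h exposure, 8-pt half-log series from 100 uM, 0.5% DMSO vehicle, duplicates. Readout: TaqMan qRT-PCR mRNA vs three housekeeping genes; bidirectional curve fit against DMSO baseline.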

Read-out in assay [14]: Glutathione S-Transferase (GSTA2), GSTA2 (gene 2939)
Description: LTEA_HepaRG_GSTA2: Life Technologies and Expression Analysis (LTEA) Assay for Glutathione S-Transferase (GSTA2) using HepaRG (AID 2283497). Put shortly:
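qRT-PCR readout of GSTA2 transcript, normalized to three housekeeping genes, fitted bidirectionally against 0.5% DMSO baseline. Differentiated HepaRG cells received compound for 48 h at 8 concentrations (top 100 uM, half-log steps).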

Read-out in assay [15]: Cytochrome P450 4A22 (Homo sapiens) (UniProt Q5TCH4)
Description: LTEA_HepaRG_CYP4A22: Life Technologies and Expression Analysis (LTEA) Assay for Cytochrome P450 4A22 (CYP4A22) using HepaRG (AID 2283495). Put shortly:
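HepaRG, 48 h post-plating -> serum-free induction medium; dosed 48 h, duplicate, 8 conc. (100 uM top, half-log), 0.5% DMSO. Readout: CYP4A22 mRNA by qRT-PCR, ACTB/GAPDH/POLR2A normalization; gain/loss fit relative to DMSO.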

The source made the active and inactive calls. Rule for the calls: active = hit-call score of the fitted dose curve at least 0.9, where 1 is the maximum; inactive = score below 0.9.

Chain of Cytochrome P450 2C19 (Homo sapiens) (P33261 whole entry, looked up): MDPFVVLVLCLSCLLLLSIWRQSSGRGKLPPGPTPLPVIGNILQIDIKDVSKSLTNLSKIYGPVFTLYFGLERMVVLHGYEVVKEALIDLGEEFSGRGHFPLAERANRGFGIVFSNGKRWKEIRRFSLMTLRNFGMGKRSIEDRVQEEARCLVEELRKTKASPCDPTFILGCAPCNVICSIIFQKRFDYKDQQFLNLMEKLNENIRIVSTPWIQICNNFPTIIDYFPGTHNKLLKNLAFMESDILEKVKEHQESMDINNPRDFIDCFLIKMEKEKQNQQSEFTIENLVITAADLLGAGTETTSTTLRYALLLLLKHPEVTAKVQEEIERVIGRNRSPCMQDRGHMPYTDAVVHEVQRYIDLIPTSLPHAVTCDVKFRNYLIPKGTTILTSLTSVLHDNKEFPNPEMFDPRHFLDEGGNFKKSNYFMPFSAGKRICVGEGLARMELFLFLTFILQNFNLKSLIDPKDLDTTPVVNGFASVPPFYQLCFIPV
Chain of Cytochrome P450 3A7 (Homo sapiens) (P24462 whole entry, looked up): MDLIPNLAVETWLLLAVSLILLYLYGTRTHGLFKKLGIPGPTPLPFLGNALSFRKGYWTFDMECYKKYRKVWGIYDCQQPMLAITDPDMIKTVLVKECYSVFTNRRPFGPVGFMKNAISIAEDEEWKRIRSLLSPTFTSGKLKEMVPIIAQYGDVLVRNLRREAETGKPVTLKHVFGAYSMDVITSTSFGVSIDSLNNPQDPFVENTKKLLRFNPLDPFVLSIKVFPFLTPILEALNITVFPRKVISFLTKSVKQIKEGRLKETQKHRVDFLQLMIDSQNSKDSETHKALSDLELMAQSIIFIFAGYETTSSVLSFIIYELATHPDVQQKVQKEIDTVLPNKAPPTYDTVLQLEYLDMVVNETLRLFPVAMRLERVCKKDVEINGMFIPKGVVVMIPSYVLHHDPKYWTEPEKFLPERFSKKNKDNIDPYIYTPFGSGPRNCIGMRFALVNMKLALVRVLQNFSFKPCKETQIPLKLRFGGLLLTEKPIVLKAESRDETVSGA
Chain of Cytochrome P450 3A4 (Homo sapiens) (P08684 whole entry, looked up): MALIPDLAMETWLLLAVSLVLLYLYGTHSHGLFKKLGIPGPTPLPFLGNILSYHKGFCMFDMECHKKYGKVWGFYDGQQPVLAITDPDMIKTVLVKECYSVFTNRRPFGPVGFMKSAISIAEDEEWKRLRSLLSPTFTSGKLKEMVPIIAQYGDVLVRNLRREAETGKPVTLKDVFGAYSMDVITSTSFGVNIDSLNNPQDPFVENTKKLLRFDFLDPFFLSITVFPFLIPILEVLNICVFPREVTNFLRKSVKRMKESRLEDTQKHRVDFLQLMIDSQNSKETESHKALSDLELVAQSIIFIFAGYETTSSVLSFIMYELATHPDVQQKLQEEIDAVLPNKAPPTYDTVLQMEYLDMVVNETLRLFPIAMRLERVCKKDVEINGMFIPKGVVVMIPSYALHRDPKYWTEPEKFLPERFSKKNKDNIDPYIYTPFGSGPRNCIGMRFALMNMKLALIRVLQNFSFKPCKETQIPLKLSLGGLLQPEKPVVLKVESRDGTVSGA

Turning to `COc1ccc(OC(F)(F)F)cc1CN[C@H]1CCCN[C@H]1c1ccccc1`, the compound was classed as inactive (in assay [1]; in assay [3]; with CYP2C8 (gene 1558); in assay [10]; in assay [11]; in assay [13]). For the same compound, the AC50 (commonly the midpoint of the concentration-response curve, whichever way the signal moves) in assay [2] was 15.8 µM (active); in assay [4], 86.1 µM (active); in assay [5], 2.8 µM (active); with CYP2C9 (gene 1559), 83.7 µM (active); in assay [6], 91.9 µM (active); in assay [7], 72.8 µM (active). Besides, the AC50 in assay [8] is 50 µM (active); in assay [9], 86.6 µM (active); in the assay with CYP3A5 (gene 1577), 78.5 µM (active); in assay [12], 77.9 µM (active); in assay [14], 5.08 µM (active).

As to `CCCCC(CC)COP(=O)(OCC(CC)CCCC)OCC(CC)CCCC` (stereo not given), the compound was called inactive (in assay [1]; in assay [3]; in the assay with CYP2C8 (gene 1558); with CYP2C9 (gene 1559); in [7]; in assay [8]). Moreover, the result (in [9]; in assay [10]; with CYP3A5 (gene 1577); in assay [12]; in [15]; in assay [13]) was inactive. Moreover, the call in assay [14] was inactive. The AC50 in assay [2] was 24.6 µM (active); in assay [4], 8.38 µM (active); in assay [5] it was 7.79 µM (active); in [6], 5.79 µM (active); in assay [11], 5.61 µM (active).

Regarding `CCCCCCCCCC[N+](C)(C)[O-]`, the compound was classed as inactive (in assay [1]; in assay [2]; in assay [3]; in assay [5]; with CYP2C8 (gene 1558); with CYP2C9 (gene 1559)). For the same compound, the call in [6], in assay [7], in [8], in assay [9], in assay [10] and in assay [11] was inactive. Also, the compound was called inactive (with CYP3A5 (gene 1577); in assay [12]; in assay [15]; in assay [13]; in assay [14]). In addition, the AC50 in assay [4] was 34 µM (active).

For the compound `O=C1c2c(O)cccc2Cc2cccc(O)c21`, the outcome (in assay [1]; in [3]; in assay [4]; in assay [5]; with CYP2C8 (gene 1558); with CYP2C9 (gene 1559)) was inactive. Moreover, the compound was classed as inactive in assay [6], in assay [7], in assay [8], in assay [9], in [10] and in [11]. Besides, the outcome (with CYP3A5 (gene 1577); in assay [12]; in assay [13]; in [14]) was inactive. In addition, the concentration at half-maximal activity (AC50) in [2] was 18.2 µM (active).
